Most compounds without a hit are left out; they make up all but 1.3% or so of the library.
BRCA1 expr act: increases BRCA1 expression. MCF7-BRCA1-FFLuc reporter, luminescence, 48 h; response scale: scaled: vehicle 0%, 10 µM genistein 100%. Potency, µM (doses to about 46.1 µM), inactives show top-dose activation, usual class: activators. hit rate 1.1% among 380,000; further: potency means the concentration at half of the fitted maximal effect; nearly all actives have a fitted effect of over 80% in size
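Luminescence from a BRCA1-driven firefly luciferase in MCF7 cells was read after 48 h compound exposure at 37 C. Data normalized against DMSO and a 10microM genistein activation control, then curve-fitted across the titration.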
IL-2 act: activates IL-2 in a cell-based reporter assay; IL-2 activation reporter assay, cell-based qHTS; stimulated with anti-CD3/CD4/CD28 beads; in transgenic mouse T cells; hit rate 0.065% among 360,000; activation, % (series mostly up to about 46 µM); in the data active means activation above about 50%; inconclusive means mostly about 30% to 49%; further: 0% is about no effect
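Readout is EGFP and DsRed signal by fluorescent plate cytometry after 18 h at 37 degrees C. Transgenic mouse T cells (750/well) received compound for 60 min before bead stimulation (anti-CD3, anti-CD4, anti-CD28); memory T cells served as non-tolerant control.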
TSG101-PTAP inh: blocks PTAP/TSG101 interaction to inhibit HIV-1 budding; Q99816; Fluorescence polarization, FITC-PTAP peptide / Tsg101 binding; Potency, µM (top dose mostly 115 µM), for the others: at the top dose activity change, negative = inhibition, hits mostly inhibitors; 340,000 tested, under 10 active; AID 493005; active means well fitted inhibition curve with a large enough effect in the main read-out, with a control signal flat, not every such curve was filed as active; inconclusive means small, poorly fitted or top-dose-only effect, or effect the other way, or a change in a side signal; inactive means no such curve, though single readings can be large or run the other way; further: potency means the concentration at half of the fitted maximal effect; % of control where 0% means no effect
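FP read-out: FITC-PTAP peptide, 50 nM final, binding Tsg101 binding domain, 10 uM final; 20 min, r.t.; 10 mM HEPES pH 7.5, 0.15 M NaCl, 0.01% Tween 20, 3 mM EDTA, 0.1 mM TCEP.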
TRPML1 agonist: activates the human TRPML1 channel; hit rate 0.12% among 410,000; activation, % (concentration not given with the values); AID 624414; TRPML1-expressing cells, Ca2+ dye fluorescence, FDSS; Q9GZU1; in the data active means activation above about 50%; inconclusive means mostly about 30% to 49%; further: 0% is about no effect
Target sequence (Q9GZU1 whole entry, looked up): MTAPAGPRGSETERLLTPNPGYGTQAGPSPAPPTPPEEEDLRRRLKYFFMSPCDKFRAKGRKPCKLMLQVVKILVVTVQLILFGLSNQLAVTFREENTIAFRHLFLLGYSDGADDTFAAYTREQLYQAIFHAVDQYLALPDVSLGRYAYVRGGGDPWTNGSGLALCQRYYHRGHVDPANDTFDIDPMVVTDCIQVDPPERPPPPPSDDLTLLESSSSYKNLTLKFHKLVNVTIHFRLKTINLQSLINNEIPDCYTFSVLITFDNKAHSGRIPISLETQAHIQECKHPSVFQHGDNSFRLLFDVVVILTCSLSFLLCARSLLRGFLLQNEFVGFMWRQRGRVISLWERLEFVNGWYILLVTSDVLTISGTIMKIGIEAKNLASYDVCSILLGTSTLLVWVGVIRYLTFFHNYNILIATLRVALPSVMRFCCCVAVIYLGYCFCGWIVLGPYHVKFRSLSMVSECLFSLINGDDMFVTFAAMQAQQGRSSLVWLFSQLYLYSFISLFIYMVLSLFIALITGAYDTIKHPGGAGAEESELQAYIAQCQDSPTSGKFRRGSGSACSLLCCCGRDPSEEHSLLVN
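Cells: TRPML1-DL, 1X Tet inducer, ~16 h at 37 degrees C/5% CO2. Dye: ABD Ca8 no-wash + quencher, 45-90 min RT. Read: 10 s baseline, compound add, 110 s agonist phase; 54-4 EC80 (4uM final), 110 s antagonist phase.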
TRPML1 inh: inhibitors of human TRPML1 channel; Q9GZU1; TRPML1-inducible cells, Ca2+ dye fluorescence, FDSS; active compounds read low; inhibition of EC80 agonist-evoked calcium signal; hit rate 0.02% among 390,000; activity change, negative = inhibition, % (test concentration not listed); in the data active means activity change below about -50%; inconclusive means between about -30% and that limit;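 further: stimulus is agonist 54-4 at its EC80 concentration; on the % scale 0 is the no-effect control and ±100 the full control effect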
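TRPML1-DL cells, Tet-induced overnight (~16 h, 37 °C) at 1,500 cells/well, were loaded with Ca8 no-wash dye plus quencher for 45-90 min at room temperature. Compounds were pinned during FDSS kinetic reading; agonist 54-4 at EC80 (4 uM final) then added.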
PKM2 activator: activators of human pyruvate kinase M2 | Potency, µM (titrated, usually from 57.5 µM), for the others: at the highest dose activation, most hits filed as activators | purified PKM2, Kinase-Glo ATP luminescence, activation; response scale: 0% is enzyme alone, no compound | hit rate 0.34% among 260,000 | AID 1631; further: potency means the concentration at half of the fitted maximal effect; on the % scale 0 is the no-effect control and ±100 the full control effect; nearly all actives have a fitted effect of over 55% in size
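Purified hPK-M2 (>95%) run at intermediate activity with 0.1 mM ADP and 0.5 mM PEP in 50 mM imidazole pH 7.2, KCl, MgCl2; 1 h room temperature. ATP formed read by Kinase-Glo luminescence; normalized to uninhibited and no-enzyme controls.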
* marks the source's active call; other numbers are inactive results; ? = inconclusive; . = no result given. Unless noted, the call rests on the fitted dose curve; in most records, active means well fitted activation curve with a large enough effect; inconclusive means small, poorly fitted or top-dose-only effect; inactive means no such curve, though single readings can be large or run the other way.

SMILES	BRCA1 expr act	IL-2 act	TSG101-PTAP inh	TRPML1 agonist	TRPML1 inh	PKM2 activator
O=[N+]([O-])c1ncccc1OCc1ccc(Cl)c(Cl)c1	7.1µM*	0	-1%	0	-3	3%
N/C(=N\N=C\c1ccc([N+](=O)[O-])cc1)c1nonc1N	?	0	-4%	0	9	1%
Cc1nc(N2CCN(c3ccccn3)CC2)c2c(C)c(C(=O)Nc3ccc(F)cc3F)sc2n1	-42%	6	-7%	19	31	-9%
Fc1ccc(/C=C/c2nccc3ccccc23)cc1	0%	.	.	0	.	.
COc1ccc(NC(=O)CSc2ncn(-c3ccccc3)n2)cc1Cl	3%	-3	-6%	0	-2	14µM*
COc1ccccc1/C=C/c1ccnc2ccccc12	0%	.	.	-1	.	.
CC(C)COc1ccc(C(=O)Nc2ccc(SC(F)F)cc2)cc1	8.9µM*	3	1%	1	-5	2%
Cc1cc(NC(=O)CSc2nc3c(c(=O)n(C)c(=O)n3C)n2C(C)C)no1	-1%	-2	-2%	1	-18	28µM*
O=c1c(-c2cc(-c3ccccc3)nc3c2COc2ccc(Cl)cc2-3)coc2ccc(F)cc12	7%	.	.	1	10	.
c1ccc(-c2ccc(-c3csnn3)cc2)cc1	7.9µM*	0	-8%	0	41	-4%
O=[N+]([O-])c1ccc(O)c(C=Nc2ccc3c(c2)OCCO3)c1	11µM*	1	9%	0	-1	-9%
O=C(NC1CCCC1)c1cnn2c1NC(=C1CC1)C=C2C(F)F	-17%	.	.	-1	.	.
Cc1cc(C(=O)Nc2ccc([N+](=O)[O-])cn2)cs1	3.2µM*	1	-4%	-1	1	-9%
Nc1ccc(/C=C/c2cccc3cccnc23)cc1	10%	.	.	4	.	.
Cc1ccn2cc(-c3cnoc3C)nc2c1	10µM*	0	-1%	-1	-3	-1%
COc1ccc(C)cc1S(=O)(=O)NCC(c1cccnc1)N1CCc2ccccc2C1 (stereo not given)	-26%	-4	-2%	0	6	11µM*
COc1ccc(S(=O)(=O)N2CCCN(CC(=O)Nc3ccc(OC)c(Cl)c3)CC2)cc1	-36%	3	-3%	2	2	20µM*
CC(C)OC(=O)CN1C(=O)S/C(=C/c2ccc(N3CCCCC3)o2)C1=O	34%	5	?	6	0	18%
CCC1Nc2ncnc(N3CCc4ccccc4C3)c2N(Cc2ccc(Br)cc2)C1=O (stereo not given)	-64%	-1	.	5	37	.
CC(C)CCn1cnc2c(cnn2-c2ccc(F)cc2)c1=O	8.9µM*	1	-2%	0	86	-3%
COc1ccccc1C1=NC(c2ccc(C)cc2)N=C1C (stereo not given)	10µM*	-4	-1%	2	16	3%
CCc1nnc(NC(=O)c2ccc(OC)cc2OC)s1	-46%	-1	-10%	1	21	-18%
O=C(c1ccc(F)cc1)c1cnc(Nc2ccccc2)s1	2µM*	-3	-4%	0	12	5%
Cc1ccc2c(c1)N(C(=O)N1CCC(C(=O)NCCC3=CCCCC3)CC1)CC(C)O2 (stereo not given)	.	.	.	-1	5	.
Fc1cccc(Cl)c1CSc1nnc2ccccn12	?	2	0%	-1	8	.
Nc1c(C(=O)Nc2ccc3c(c2)OCCO3)nnn1Cc1ccc(F)cc1	8.9µM*	0	-1%	3	28	.
O=C(Oc1ccc2c(c1)OCO2)c1cccs1	-4%	-1	-9%	-1	-50*	-1%
